Reference: PubChem BioAssay AID588334 (Broad Institute, 2011)
The campaign covered roughly 300,000 compounds. About 2,300 (0.77%) were called active.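 How the source made its calls: active means mean activation of at least 80% with every replicate also reaching 80%; inconclusive means mean reaches 80% but some replicate falls short; inactive means the rest.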 What follows is part of a selection rich in actives, with near analogues and random picks from the rest.

Assay: MITF-driven TRPM1 luciferase induction in melanoma cells – cell-based, SK-MEL-5, single point, primary screen (AID 588334);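 further: 0% = neutral control wells and 100% = parthenolide positive control wells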
Conditions: SK-MEL-5 TRPM1-promoter luciferase, 24 h; at 12.5 µM; stronger effect = higher value; % of positive control, neutral wells = 0

SMILES	activation
CSCCC(NC(=O)c1ccccc1)C(=O)N1CCN(Cc2ccc(Cl)cc2)CC1 (stereo not drawn)	-8.56% (inactive)
Cc1ccc(NC(=O)Nc2ccc3oc(C)nc3c2)cc1	92.6% (active)
Cc1occc1C(=O)Nc1nnc(C2CCCCC2)s1	91.3% (active)
Cc1nc2cc(NC(=O)Nc3cccc(F)c3)ccc2n1C	12.9% (inactive)
COc1ccc(CNC(=O)C[C@H]2C[C@H](C(=O)N3CCOCC3)[C@@]3(CCC4CCCC4)c4[nH]c5ccc(Cl)cc5c4CCN3C2=O)cc1OC	-70.8% (inactive)
COC(=O)C1C(=O)c2c([nH]c(C(=O)OCCSC)c2C)CC1C (stereo not drawn)	92.2% (active)
C=CC[C@@H](Cc1ccc(F)cc1)C(=O)OC[C@H]1CCCN1C(=O)[C@H](CC=C)CC(=O)N(CCO)Cc1ccccc1	12.6% (inactive)
COc1cccc(NC(=O)c2ccccc2SC)c1	6.57% (inactive)
Cc1ccc(Nc2c(O)nc[nH]c2=O)cc1C	-6.95% (inactive)
CN(c1ccc(C(=O)NCCC2=CCCCC2)cc1)S(C)(=O)=O	45.6% (inactive)
CCCCNCCS(=O)(=O)NCc1ccccc1	11.7% (inactive)
COc1cccc(/C=N/Nc2ccc(Cl)nn2)c1	93.6% (active)
Cc1nnsc1C(=O)N/N=C/c1cccc(C(F)(F)F)c1	15.6% (inactive)
FC(F)(F)c1ccc(-c2cccc3c2C2CC3CCN2Cc2ccccc2)cc1 (stereo not drawn)	-0.65% (inactive)
Cc1ccc(C(=O)Oc2coc(CSc3nnc(NC(=O)c4cccs4)s3)cc2=O)cc1C	0.796% (inactive)
Cc1cc(/C=C2/SC(=O)N(CC(=O)OC(C)C)C2=O)c(C)n1C	97.9% (active)
COc1ccc2nc(SCc3ccccc3)nc(C)c2c1	91.9% (active)
Cc1cccc(NC(=O)Nc2ccc(OCc3ccccc3)cc2)n1	-1.41% (inactive)
Cc1ccc(C(=O)O)c(NC=O)c1OCc1ccccc1	11% (inactive)
COc1ccc([C@H]2CC(=O)C=C(/C=C/c3ccc(Cl)cc3)C2)cc1	55.4% (inactive)
CCCCNC(=O)C(C)N(CCN(C)C)C(=O)CCCCCN1C(=O)NC(c2ccc(Cl)cc2)C(C(=O)OCc2ccccc2)=C1C (stereo not drawn)	-93.7% (inactive)
O=C(c1ccc(F)cc1)N1CCCC(c2nc(-c3cccs3)no2)C1 (stereo not drawn)	-6.36% (inactive)
Cc1ccc(NC(=O)C2CCC(C(C)(C)C)CC2)cc1S(=O)(=O)N1CCOCC1 (stereo not drawn)	-5.55% (inactive)
Cc1ccc(C)c(C(C)NC(=O)C2CCCO2)c1 (stereo not drawn)	-7.6% (inactive)
COc1ccccc1OCc1ccc(C(=O)N2CCN(C)CC2)o1	1.8% (inactive)

SMILES	activation
COC(=O)c1ccc(CNC(=O)Cn2cc(C)c(=O)[nH]c2=O)cc1	2.68% (inactive)
Cc1ccccc1OCC(=O)Nc1ccc2c(c1)ncn2C	152% (active)
CCN(CC)CCCC(C)n1c2nc(=O)[nH]c(=O)c-2nc2cc(Cl)ccc21 (stereo not drawn)	-84% (inactive)
O=C(NCCc1ccccc1)c1ccc2c(c1)N(Cc1ccccc1)CCS2	39.9% (inactive)
COc1cccc(/C=N\Nc2nncc(-c3ccccc3)n2)c1	27.3% (inactive)
Cc1cnc(C(=O)OCC(=O)N2CCc3ccccc32)cn1	-0.372% (inactive)
Oc1ccc(-n2nnnc2SCc2c(F)cccc2Cl)cc1	0.316% (inactive)
Cc1nn(-c2ccccc2)c2c1C(c1cccc([N+](=O)[O-])c1)N(c1ccccc1)C(=O)N2 (stereo not drawn)	-8.33% (inactive)
COc1cc(OC)c(C(=O)NNC(=O)c2ccccc2-n2cccc2)cc1OC	7.14% (inactive)
O=C(Nc1ccn(CCCNCc2ccc3[nH]ccc3c2)c(=O)n1)OCc1ccccc1	-4.16% (inactive)
Cc1cccc(NC(=O)COc2ccc(Br)cc2C)n1	198% (active)
Cc1ccc(NN=C2C(=O)OC(C)(C)OC2=O)c(C)c1	120% (active)
C=CCn1c(SCn2nnc3ccccc3c2=O)nnc1-c1ccc(Cl)cc1	-11% (inactive)
NN=C(NN=Cc1ccccc1)c1ccccc1	35.2% (inactive)
COc1ccc(CCC(=O)Nc2ccc(Cl)c(S(=O)(=O)N3CCOCC3)c2)cc1OC	-5.06% (inactive)
Cc1cccc(OC(=O)c2sc3ncn(C)c(=O)c3c2C)c1	93.6% (active)
Cc1ccc(NC(=O)COc2ccc(/C=N\NC(=O)c3cccnc3)cc2)cc1C	13.6% (inactive)
CCOc1ccc(C(=O)Nc2ccncc2)cc1	41.4% (inactive)
COc1ccc(CC(=O)N[C@@H]2c3cc(OC)c(OC)cc3C[C@H]2OCc2ccccc2)cc1	-0.621% (inactive)
O=C(NCc1cccnc1)C(=O)Nc1nc(-c2ccccc2)cs1	54.4% (inactive)
O=C(CSCc1ccccc1)N1CCc2ccccc21	95% (active)
Cc1ccc(C(=O)NCCNS(=O)(=O)c2ccccc2)cc1	0.954% (inactive)
CSc1ccccc1NC(=O)c1ccc2c(c1)CCN2S(C)(=O)=O	25.3% (inactive)
Cn1c(N)cc(=O)n(C)c1=S	-8.41% (inactive)
Cc1cc([N+](=O)[O-])ccc1NC(=O)C1CCCO1 (stereo not drawn)	-1.67% (inactive)

SMILES	activation
Cc1ccccc1Nc1nc(-c2cccnc2)cs1	97.6% (active)
Cc1sc(NC(=O)c2ccc3ncsc3c2)c(C(N)=O)c1C	103% (active)
NC(=O)N1CCc2ccccc21	-5.85% (inactive)
CC(C(=O)N1CCc2ccccc21)N(C)CC(=O)Nc1ccc(F)cc1 (stereo not drawn)	13.5% (inactive)
CC[C@@H](C)[C@@H]1CN([C@@H](C)CN2CCC[C@H]2CN2C(N)=NC[C@H]2C(C)C)C(=N)N1CCc1ccc(Cl)c(Cl)c1	5.32% (inactive)
O=C(CSc1nnc(-c2ccco2)n1CC1CCCO1)c1ccccc1 (stereo not drawn)	5.67% (inactive)
COc1ccc(OCc2cc(C(=O)NCC3(C)COC3)no2)c(Cl)c1	37.2% (inactive)
Cc1cc(C(=O)N/N=C/c2ccccc2[N+](=O)[O-])c(C)o1	84.3% (active)
CCC(=O)c1cc(F)ccc1OCC(=O)Nc1ccc2c(c1)OCCO2	22.6% (inactive)
CC(C)c1ccc(/C=C/C(=O)NCCCN2CCOCC2)cc1	4.51% (inactive)
O=C(Nc1cccc(F)c1)NC1CCCc2ccccc21 (stereo not drawn)	11.6% (inactive)
CCOC(=O)C1CCCN(C(=O)C2CCN(S(=O)(=O)c3ccc(Cl)c(C(F)(F)F)c3)CC2)C1 (stereo not drawn)	-3.48% (inactive)
COc1ccc(N=Nc2ccc(O)c(P(=O)(c3ccccc3)c3ccccc3)c2)cc1	5.85% (inactive)
COc1ccc(CNC(=O)COC(=O)C2=Cc3ccccc3OC2)cc1	-1.47% (inactive)
CC(=O)Nc1cccc(-c2csc(Nc3cccc(C)n3)n2)c1	137% (active)
CCCCn1nc(C(=O)N2CCc3ccccc32)c2ccccc2c1=O	-15.9% (inactive)
CC(C)c1ccc(NC(=O)Cn2ncc3ccccc32)cc1	93% (active)
Cc1ccc(-c2nc(-c3ccncc3)no2)c(C)c1	70.8% (inactive)
Cc1cc2c(cc1C)NC1(C[C@H]3CCC(=O)N4CC[C@@H](C1)[C@@H]34)C(=NC(C)(C)CC(C)(C)C)N2 (stereo partly drawn)	-10% (inactive)
CCc1c(Nc2ccccc2Cl)nc(N)[nH]c1=O	0.399% (inactive)
C[C@H](O)[C@@H]1C(=O)N2CCc3ccc(N4CCOCC4)cc3[C@@H]2C[C@@H]1N(C)C(=O)C(C)(C)C	3.72% (inactive)
CC1CCN(C(=S)c2ccc(-c3ccc(Cl)cc3Cl)o2)CC1	28% (inactive)
Cc1ccoc1C(=O)Nc1cccc(Oc2ccccc2)c1	87% (active)
COc1ccc(C2=Nn3c(nnc3-c3ccccc3OC)SC2)cc1OC1CCCC1	-62.2% (inactive)
CCNC(=O)N(CC)C[C@H]1N[C@@](CC)(C(=O)OC)[C@H]2C(=O)N(Cc3ccccc3)C(=O)[C@@H]12	0.033% (inactive)

SMILES	activation
CC(C)(C)OC(=O)C[C@@H]1C/C=C\C[C@@H](CC(=O)N(CCO)Cc2ccccc2)C(=O)N[C@H](Cc2ccccc2)COC1=O	8.13% (inactive)
CSc1ccccc1NC(=O)c1cc(Cl)sc1Cl	3.8% (inactive)
CC(=O)N1CCc2ccc(N)cc21	-5.2% (inactive)
COC(=O)c1ccc(NCc2cc(O)ccc2O)cc1	3% (inactive)
COc1cccc(NCCC(=O)c2cccc([N+](=O)[O-])c2)c1	85.6% (active)
CN(C)C(CNC(=O)c1cc2ccccc2o1)c1ccccc1 (stereo not drawn)	1.76% (inactive)
CC1CCCN(c2ccc(C(=O)NCCc3ccccc3)cn2)C1 (stereo not drawn)	126% (active)
CC(C)OC(=O)CN1C(=O)C(=O)c2ccccc21	-5.18% (inactive)
Cc1ccc(NC(=S)NCc2ccccc2Cl)c(C)c1	-11.2% (inactive)
CCOC(=O)c1nc(Nc2ccc(C(=O)OC)cc2)c2ccccc2n1	8.95% (inactive)
COc1ccc(NC(=O)/C(N=Nc2cccc(S(=O)(=O)Nc3ccc(SC(F)F)cc3)c2)=C(\C)O)cc1	-7.51% (inactive)
Cc1ccccc1CC1(CO)CCCN(C(=O)c2cc(-c3ccccc3)no2)C1 (stereo not drawn)	6.1% (inactive)
CCN(CC)c1ccc(C(=O)OCC(=O)c2ccco2)cc1	83.2% (active)
COc1ccccc1OCCCC(=O)Nc1ccc2c(c1)OCCO2	24.7% (inactive)
O=C(Nc1ccc(S(=O)(=O)N2CCOCC2)cc1)C1CCN(S(=O)(=O)c2ccc(Cl)cc2)CC1	-12.4% (inactive)
O=C(OCC(=O)N1CCCC1)c1ccco1	4.95% (inactive)
C=CCCC(=O)N1C[C@H]2CON(C)[C@H]2C[C@H]1c1cccc(Nc2ccccc2)c1	17.1% (inactive)
Cc1ccc(C(=O)c2c(NC(=O)c3ccccc3)sc(C)c2C)cc1	24.2% (inactive)
C=C(C)C(=O)Nc1cccc(C(C)=O)c1	5.72% (inactive)
O=C(NCCC1=CCCCC1)c1ccc(Cl)c([N+](=O)[O-])c1	31.3% (inactive)
O=C(Nc1nnc(C2CC2)s1)c1cc(Cl)sc1Cl	6.39% (inactive)
CCCCc1ccc(NC(=S)NCCCN2CCOCC2)cc1	13.8% (inactive)
COc1ccc(CN2C(CC(=O)Nc3cccnc3)c3ccc(C(F)(F)F)cc3S2(=O)=O)cc1 (stereo not drawn)	11.4% (inactive)
